# Calls of active or inactive are those of the source. The calls were made as follows: active = hit-call score of the fitted dose curve at least 0.9, where 1 is the maximum; inactive = score below 0.9.
# Test system: TTR (gene 7276)
# Experiment: CCTE_GLTED_hTTR_0.125uM: CCTE's human Transthyretin (hTTR) Inhibition Assay, with 0.125uM TTR, Great Lakes Toxicology and Ecology Division (GLTED) Lab (AID 2284431);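 also: hits lower the fluorescence signal relative to DMSO baseline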
# Outline: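 TTR at 0.125uM incubated 2 h with test chemical; displacement of bound ANSA read by fluorescence (ex 380, em 475). Activity is signal loss versus DMSO baseline.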
row,Compound,AC50
1,CS(=O)(=O)NC(=O)c1cc(Oc2ccc(C(F)(F)F)cc2Cl)ccc1[N+](=O)[O-],6.19 µM (active)
2,[Cl-].[Cl-].[Hg+2],6.05 µM (active)
3,Nc1ccc(Oc2ccc(N)cc2)cc1,17.7 µM (active)
4,Cc1cc(N=Nc2ccccc2C)ccc1N,0.0179 µM (active)
5,Nc1cc(Cl)cc(C(=O)O)c1Cl,8.24 µM (active)
6,c1ccc(N=Nc2ccccc2)cc1,28 µM (active)
7,Brc1ccc(Oc2ccccc2)cc1,50 µM (active)
8,c1ccc(NNc2ccccc2)cc1,33.3 µM (active)
9,Nc1ccc(N=Nc2ccccc2)cc1,0.593 µM (active)
10,CCC(C)c1ccc(O)cc1 (stereo unspecified),4.66 µM (active)
11,CCNS(=O)(=O)C(F)(F)C(F)(F)C(F)(F)C(F)(F)C(F)(F)C(F)(F)C(F)(F)C(F)(F)F,1.05 µM (active)
